The source of these data is PubChem BioAssay AID504467 (National Center for Advancing Translational Sciences (NCATS), 2011).

The whole screen tested about 330,000 compounds, of which about 7,700 (2.3%) were called active. Inconclusive results (about 26%) are left out. Calls come from the whole dose curve; as a rule, active = well fitted inhibition curve with a large enough effect; inconclusive = small, poorly fitted or top-dose-only effect, or effect the other way; inactive = flat fitted curve, though single readings scatter. What follows is part of a selection rich in actives, with near analogues and random picks from the rest. A call without a number means that no potency is given here.
Potency is the fitted concentration of half-maximal effect.

This experiment is described as follows: qHTS screen for small molecules that inhibit ELG1-dependent DNA repair in human embryonic kidney (HEK293T) cells expressing luciferase-tagged ELG1. Note: nearly all actives have a fitted effect of over 55% in size. Conditions: HEK293T ELG1-luciferase reporter, luminescence, 16 h, DNA damage induced by 5-fluorouridine; series mostly up to 46.1 µM. A digest of the protocol:
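In this reporter screen, reduction of luminescence relative to DMSO vehicle indicated activity. Compounds and 5-fluorouridine were added together to 2,000 cells per well, incubated for 16 hr at 37 °C, then developed with ONE-Glo.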
On the technique in general: qHTS replaces the single test concentration by a dilution series.
As to `Cc1ccc(NC(=O)COC(=O)C2CC2)cc1S(=O)(=O)N1CCOCC1`, the Potency result was “inactive”.
The same measure for `CCCC(CNC(=O)COC(=O)C1=NNC(=O)CC1)c1ccc(Cl)cc1Cl` (centres undefined): “inactive”; for `COc1cccc(/C=C2\Sc3ccc(C(=O)NCC4CCCO4)cc3N(C)C2=O)c1` (centres undefined): 20.6 µM (active); for `CCOCc1c(C(=O)N2CCN(Cc3ccc(Br)s3)CC2)oc2ccccc12`: “inactive”.
Under `COc1ccccc1NS(=O)(=O)c1ccc(C)c(C(=O)NCC(c2ccco2)N(C)C)c1` (centres undefined) stands “inactive”; under `Cc1ccc(NC(=O)C/C(N)=N/O)cc1Cl`, “inactive”; under `CN(C(=O)Cn1nnc(-c2ccc(F)cc2)n1)C1CCS(=O)(=O)C1` (centres undefined), “inactive”.
Regarding `CC1(C)Oc2ccc3ccc(=O)oc3c2/C(=N/O)C1=O`, the Potency entry was “inactive”.
The same measure for `COc1ccc(CN(C)C(=O)Cc2c[nH]c3ccccc23)c(OC)c1OC`: “inactive”; for `COc1ccc2[nH]c(C(=O)N3CCN(C)CC3)c(C)c2c1`: “inactive”.
On to `CCCCN(C(=O)C1CCC1)c1c(N)n(Cc2ccccc2)c(=O)[nH]c1=O`, for which the Potency entry was “inactive”.
In the case of `CC(=O)NC12CC3CC(C1)CC(C(=O)N1CCN(S(=O)(=O)c4cccs4)CC1)(C3)C2`, the Potency result is “inactive”.
Under `O=C(CN(c1ccc2c(c1)OCCO2)S(=O)(=O)c1ccccc1)Nc1ccc2c(c1)OCO2` stands 9.2 µM (active).
The same measure for `Cc1ccc(OCCC(=O)OCC(=O)N2c3ccccc3NC(=O)C2(C)C)cc1`: “inactive”; for `CCS(=O)(=O)NCCc1ccc(OC)c(OC)c1`: “inactive”; for `CCOC(=O)C1CCN(Cc2ccc(-c3ccccc3)cc2)CC1`: “inactive”.
Turning to `COc1ccc(CCn2c(-c3ccco3)nc3nc4ccccc4nc32)cc1OC`, the Potency was 4.61 µM (active).
The same measure for `CCCCNC(=O)c1ccccc1NC(=O)C1=C(C)OCCS1`: “inactive”.
For `CCOc1ccc(N(CC)S(=O)(=O)c2cccc3nsnc23)cc1`, the Potency result was “inactive”.
The same measure for `C/C(=N/NC(=O)c1ccncc1)c1ccc2c(c1)OCO2`: “inactive”; for `COc1ccc(-n2c(SCC(=O)Nc3sc4c(c3C#N)CCCC4)nnc2-c2ccc(O)cc2)cc1`: 18.4 µM (active); for `COc1cccc(NC(=O)CCc2nnc3ccc(N4CCC(C)CC4)nn23)c1`: “inactive”.
As for `CC1(C)Cc2c(sc(NC(=O)C(=O)NCC3CCCO3)c2C(=O)O)CO1` (centres undefined), the Potency entry was “inactive”.
As for `COc1ccc(OC)c(C(=O)CSc2nnc(-c3cccs3)o2)c1`, the Potency entry is “inactive”.
The same measure for `O=C(c1cc(=O)c2ccccc2o1)N1CCN(c2ccccc2)CC1`: “inactive”; for `CCOC(=O)C1=C(C)N(C[C@@H]2CC[C@@H](Cc3ccc(-c4ccccc4)cc3)O2)C(=O)NC1c1ccc([N+](=O)[O-])cc1` (some centres undefined): “inactive”.
Under `Cc1cc(-n2nc(C)cc2C)n2nc(C)c(-c3ccccc3)c2n1` stands “inactive”; under `COc1cccc(CCNC(=O)c2cccc(NC(=O)C3=C(C)OCCS3)c2)c1`, 20.6 µM (active).
The same measure for `COc1ccc(Cl)cc1NC(=O)CN(C)C(=O)c1cc(-c2cccs2)nn1-c1ccccc1`: “inactive”.
`COc1ccccc1C(=O)NCCn1cc(SCC(=O)NCc2ccco2)c2ccccc21`: the Potency is 25.9 µM (active).
On to `CC(Cc1cccs1)N(Cc1ccc(Cl)cc1)C(=O)c1ccncc1` (centres undefined), for which the Potency result is “inactive”.
The same measure for `CCCCN1C(=O)C(C)=C(C)C1OCCc1ccc(OC)c(OC)c1` (centres undefined): “inactive”.
The same measure for `C/C(=N\NC(=O)CNc1cccc2ccccc12)c1ccc(Br)s1`: “inactive”; for `COc1ccc(S(=O)(=O)N(C)C[C@H]2Oc3c(NC(=O)Nc4ccc5c(c4)OCO5)cccc3C(=O)N([C@H](C)CO)C[C@@H]2C)cc1`: 11.6 µM (active); for `Cc1ccc(C)c(S(=O)(=O)N2CCN(c3ncnc4sccc34)CC2)c1`: 1.83 µM (active).
Under `COc1ccc(CC(=O)Nc2cc(S(=O)(=O)N3CCCCC3)ccc2N2CCN(C)CC2)cc1` stands “inactive”; under `Cc1ccc(C(=O)Nc2nnc(C3=COCCO3)o2)cc1C`, “inactive”; under `COc1cccc(NC(=O)CN(C)C(=O)c2cc(C3CC3)nn2-c2ccccc2)c1`, “inactive”.
For `COC(=O)c1ccc(CNC(=O)c2ccc(S(=O)(=O)N3CCCCCC3)cc2)cc1`, the Potency result is “inactive”.
Consider `O=C(NCCS(=O)(=O)N1CCN(c2ccccc2F)CC1)c1ccc(Br)o1`, for which the Potency result is “inactive”.
Under `CC1Cc2ccccc2N1C(=O)CSc1nnc(-c2ccc(S(=O)(=O)N3CCCCC3)cc2)o1` (centres undefined) stands “inactive”; under `CCc1noc(C)c1C(=O)Nc1nc2ccc(OC)cc2s1`, “inactive”; under `CCOc1ccc(-n2c(O)c(/C=N/Nc3nc(C)cc(C)n3)c3ccccc3c2=O)cc1`, 14.6 µM (active).
Under `COc1ccc(C)cc1NC(=O)CCC(=O)Nc1nnc(C(F)(F)F)s1` stands “inactive”; under `CC1CCc2[nH]c3ccc(C(=O)N(C)CC(=O)Nc4cccc(F)c4)cc3c2C1` (centres undefined), “inactive”.
Under `Cc1cccc(OCC(O)Cn2c(N3CCCCC3)nc3c2c(=O)[nH]c(=O)n3C)c1` (centres undefined) stands “inactive”.
As for `CCCSc1nc2c(c(=O)[nH]c(=O)n2C)n1CCc1ccccc1`, the Potency entry was “inactive”.
The same measure for `COc1ccc(Cc2nnc(N/N=C/c3ccccc3O)[nH]c2=O)cc1OC`: 4.11 µM (active); for `Cc1cccc(NS(=O)(=O)c2ccc(C)c(C(=O)NCc3cccnc3)c2)c1`: “inactive”.
Under `COCCCNc1nc2c(-c3cccc(C(F)(F)F)c3)nnn2c2ccccc12` stands “inactive”.
Under `CC(C)Cn1c(N)c(C(=O)NCc2cccs2)c2nc3ccccc3nc21` stands 9.2 µM (active); under `COc1cc(OC)cc(-c2c(-c3ccc(F)cc3)c3cc(-c4ccc5cc[nH]c5c4)ccc3n2C)c1`, “inactive”; under `CC(=O)Nc1ccc(NS(=O)(=O)c2ccc3c(c2)NC(=O)CC(=O)N3)cc1`, “inactive”.
Regarding `CCc1ccc(NC(=O)CSc2nc3ccccc3c(=O)n2CCN2CCOCC2)cc1`, the Potency is 23.1 µM (active).
In the case of `CCN(CC(=O)NCc1cccs1)S(=O)(=O)c1ccc(NC(C)=O)cc1`, the Potency entry was “inactive”.
Under `COc1cccc(CNS(=O)(=O)c2ccc3c(c2)N(C(C)=O)CCS3)c1` stands “inactive”; under `Cc1cccc(/C=N/NC(=O)CNc2cccc3ccccc23)n1`, “inactive”; under `Cc1nc(N2CCN(c3ccccn3)CC2)c2c(C)c(C(=O)Nc3ccc(F)c(Cl)c3)sc2n1`, 3.26 µM (active).
The same measure for `COc1ccccc1NC(=O)C1=C(C)NC2=C(C(=O)CCC2)C1c1ccc(C)o1` (centres undefined): “inactive”.
Turning to `CCOC(=O)C1CCN(c2ncnc3c2oc2ccc(Br)cc23)CC1`, the Potency entry is “inactive”.
Under `COc1ccc2[nH]c(C)c(CCN(Cc3cccs3)C(=S)Nc3ccccc3OC)c2c1` stands 13 µM (active); under `CCCNC(=O)c1c(N)n(-c2ccc(S(N)(=O)=O)cc2)c2nc3ccccc3nc12`, “inactive”.
Under `COc1ccccc1Oc1ccc(S(=O)(=O)Nc2cccnc2)cc1` stands “inactive”; under `Cc1ccc(-c2cc(C(=O)Nc3nn[nH]n3)c3ccccc3n2)c(C)c1`, “inactive”; under `CCC(CO)Oc1cc(NC(=O)c2ccc(Cl)cc2)c2ncn(C(C)C)c2c1` (centres undefined), “inactive”.
On to `COc1ccc(-n2cnnc2SCC(=O)Nc2cccc(S(N)(=O)=O)c2)cc1`, for which the Potency result is “inactive”.
Regarding `Cc1cccc(NC(=O)c2ccc3c(=O)n(CC4CCCO4)c(=S)[nH]c3c2)c1` (centres undefined), the Potency was 16.4 µM (active).
Under `Cc1nc2ccccc2c(=O)n1Cc1ccc([N+](=O)[O-])cc1` stands “inactive”; under `CC(C)(c1ccccc1)c1ccc(OCCN2CCCC2)cc1`, “inactive”; under `COc1ccc(CC(=O)NC2CCSc3ccccc32)cc1OC` (centres undefined), “inactive”.
The same measure for `Cc1ccccc1NC(=O)Cc1nnc(SCC(=O)N2CCN(c3ccccc3)CC2)n1C`: “inactive”; for `CCC(=O)N1CCCc2ccccc21`: “inactive”.
The same measure for `CCOC(=O)c1nc(Nc2ccc(C(=O)OC)cc2)c2ccccc2n1`: 4.11 µM (active).
As to `FC(F)(F)c1nc(-c2ccccc2)ncc1-c1nnnn1-c1ccccc1`, the Potency was 20.6 µM (active).
The same measure for `O=C(CCCCCn1c(=S)[nH]c2cc3c(cc2c1=O)OCO3)N1CCN(c2ccc(F)cc2)CC1`: “inactive”; for `CCC(=O)OCCNc1nc(-c2ccccc2)nc2ccccc12`: “inactive”; for `Brc1ccc2ncnc(NCc3cccnc3)c2c1`: 8.2 µM (active).
The same measure for `COc1ccc(S(=O)(=O)N2CCCCC2)cc1Br`: “inactive”; for `COCCNc1nc(N)c([N+](=O)[O-])c(N2CCCCCC2)n1`: “inactive”; for `Cc1cc(C)c(S(=O)(=O)N2CCCC2CNC(=O)c2ccc3c(c2)OCO3)c(C)c1` (centres undefined): “inactive”.
The same measure for `COc1ccc(Cl)cc1NC(=O)CN(C)C(=O)c1ccc2n[nH]nc2c1`: “inactive”.
Take `O=C(CN1CCN(c2ccccc2O)CC1)NC(=O)NCc1ccccc1`: the Potency entry was “inactive”.
The same measure for `O=C(Nc1ccncc1)c1ccc(Cl)c([N+](=O)[O-])c1`: “inactive”; for `O=C(CN1C(=O)NC2(CCOc3ccccc32)C1=O)Nc1cccc([N+](=O)[O-])c1` (centres undefined): “inactive”.
On to `CSc1ncccc1C(=O)NCC(c1ccco1)N1CCCCC1` (centres undefined), for which the Potency entry was “inactive”.
The same measure for `CCc1nn(CC(=O)N2CCN(c3cc(C)ccc3C)CC2)c(=O)c2cc3occc3n12`: “inactive”; for `O=C(N[C@@H]1C/C=C\C[C@@H](CC(=O)N(CCO)Cc2ccccc2)C(=O)N[C@H](Cc2ccccc2)COC1=O)OCC1c2ccccc2-c2ccccc21`: “inactive”.
Under `CCOC(=O)c1c(C)[nH]c2c1-c1ccccc1C(=O)C2=O` stands 2.91 µM (active); under `Cc1ccc(Nc2ccc(C(N)=O)cc2[N+](=O)[O-])cc1`, “inactive”.
Under `CCC(C)(C)n1nnnc1C(c1cccs1)N1CCN(c2nc3ccccc3s2)CC1` (centres undefined) stands 20.6 µM (active); under `COc1ccc(/C(C)=N/NC(=O)CCC(=O)Nc2ccc(Cl)cc2Cl)c(OC)c1`, “inactive”; under `Nc1cc(N)nc(SCC(=O)Nc2cccc(S(=O)(=O)N3CCCCC3)c2)n1`, “inactive”.
In the case of `Cc1ccc(C)c(C(=O)COC(=O)Cn2[nH]c(=O)c3ccccc3c2=O)c1`, the Potency result is “inactive”.
With `CN(C(=O)COC(=O)Cc1ccccc1[N+](=O)[O-])C1CCS(=O)(=O)C1` (centres undefined), the Potency entry was “inactive”.
Regarding `O=C(CSc1ccccn1)N1CCN(S(=O)(=O)c2ccc(Cl)cc2)CC1`, the Potency entry is “inactive”.
The same measure for `COC(=O)c1ccc(CN2C(=O)NC(c3ccccc3)(c3ccccc3)C2=O)o1`: “inactive”; for `Cc1cccc(N2CCN(C(C)C(=O)N3CCc4ccccc43)CC2)c1C` (centres undefined): “inactive”; for `CCOc1cccc(NC(=O)C2CCCN(S(=O)(=O)c3ccc(OC)cc3)C2)c1` (centres undefined): 23.1 µM (active).
The same measure for `CCCc1nc(SCC(=O)N2CCCC2)c2c(=O)n(C)c(=O)n(C)c2n1`: “inactive”.
